# Rows were chosen to be rich in hits. Some 2.4% of all compounds tested hit in one or more screens of this group.
# S1P3 antagonist = antagonists of human S1P3 receptor; Q99500; CHO S1P3 NFAT-BLA reporter, FRET fluorescence, antagonist mode; inhibition, % at 4.98 µM; actives 0.27% (n = 170,000);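 active means inhibition above the plate cutoff, the mean inhibition of test wells on that plate plus 3 SD, cut at about 28% in these data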;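 further: cells challenged with S1P at its EC80 of 0.8 µM; blue over green emission ratio from cleaved BLA substrate after 4 h stimulation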
# S1P4 antag = blocks the human S1P4 receptor | O95977 | inhibition, % at 4.98 µM | actives 0.26% (n = 220,000) | S1P4-expressing cells, antagonist mode, reporter read-out | AID 1510; in the data active means inhibition above about 29%
# EP2 modulator = EP2 receptor (human) modulation; P43116; EP2-expressing cells, cAMP HTRF FRET, PGE2 co-stimulation; induction, % at 25 µM; actives 0.83% (n = 260,000);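 active means compounds whose cAMP rise, as percent of the full-agonist control response, exceeds 60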;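 further: rat C6 glioma line stably carrying human EP2 under a CMV promoter; the protocol text gives 20 µM as final concentration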
# S1P4 agonist = agonists of human S1P4 receptor | AID 1509 | activation, % at 4.98 µM | O95977 | S1P4-expressing cell line, agonist reporter assay | actives 0.35% (n = 220,000); in the data active means activation above about 11%
# PGE2 EP2 inh = blocks the human prostaglandin E2 receptor EP2. actives 0.52% (n = 260,000). C6 glioma cells expressing human EP2, cAMP TR-FRET; cells stimulated with saturating PGE2. inhibition, % at 25 µM. P43116;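 active means percent inhibition above 40 after rounding to a whole number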;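 further: rat C6 glioma host cells with rolipram phosphodiesterase inhibitor present; the protocol text gives 20 µM as final concentration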
# INS promoter inh = TRM-6 insulin promoter activity inhibition | TRM-6 cells (human fetal islet line), insulin promoter-eGFP reporter, imaging; reporter expression induced with tamoxifen | inhibition, % at 2 µM | actives 0.9% (n = 130,000) | AID 1273;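 active means inhibition above the mean plus 3 SD, with well images judged a real hit on visual review, cut at about 60% in these data, passing the limit was not always enough; inconclusive means inhibition over the cutoff but images rejected on review; inactive means inhibition not above the cutoff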
# S1P4 antag conf = confirmation of human S1P4 receptor antagonists; shares compounds with S1P4 antag; actives 71% (n = 520); AID 1524; S1P4-expressing cell line, antagonist mode, reporter read-out; inhibition, % at 4.98 µM; in the data active means inhibition above about 30%
# S1P1 antagonist = counter-screen for S1P4 antagonists: antagonists of human S1P1 | shares compounds with S1P4 antag | cell-based S1P1 antagonist counterscreen, inhibition | inhibition, % at 4.98 µM | actives 37% (n = 520); in the data active means inhibition above about 40%;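 further: receptor stimulated with S1P near its EC80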
# Target sequence (P21453 whole entry, looked up): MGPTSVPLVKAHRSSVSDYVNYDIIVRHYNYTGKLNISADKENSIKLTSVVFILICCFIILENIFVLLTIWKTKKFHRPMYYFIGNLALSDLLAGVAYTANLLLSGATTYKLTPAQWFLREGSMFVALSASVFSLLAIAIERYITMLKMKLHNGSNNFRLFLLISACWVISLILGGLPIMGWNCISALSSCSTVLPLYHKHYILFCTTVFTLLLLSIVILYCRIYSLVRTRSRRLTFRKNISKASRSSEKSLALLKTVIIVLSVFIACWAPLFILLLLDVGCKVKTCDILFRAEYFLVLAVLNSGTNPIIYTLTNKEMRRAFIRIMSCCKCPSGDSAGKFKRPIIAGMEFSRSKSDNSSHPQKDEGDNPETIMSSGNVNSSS
# Hits are given with their value; – = inactive; ? = inconclusive; · = not tested or not shown; ! = not confirmed by another sample.
SMILES,S1P3 antagonist,S1P4 antag,EP2 modulator,S1P4 agonist,PGE2 EP2 inh,INS promoter inh,S1P4 antag conf,S1P1 antagonist
Cc1onc(-c2ccccc2Cl)c1C(=O)OCn1nnc2ccccc2c1=O,–,30,–,–,–,–,–,–
CNC(=O)c1nnsc1S(=O)(=O)c1ccc(Cl)cc1,–,61,–,–,–,–,103,76
O=C(Nc1cccc(Cl)c1)Nc1nccs1,–,35!,–,–,–,?,–,–
Cc1nn(CC(=O)NCCc2cccc(F)c2)c(=O)c2cc3sccc3n12,·,·,–,·,·,·,·,·
COC(=O)COc1ccc(S(=O)(=O)N2CCN(c3ccccc3F)CC2)cc1,–,29,–,–,–,·,–,–
Cc1ccc2nc(-c3ccc(NS(C)(=O)=O)cc3)cc(-c3ccccc3)c2c1,·,–,–,–,–,–,·,·
CC(C)CC(=O)/C(=C\c1ccc(Cl)cc1Cl)n1cncn1,–,53,–,–,52,–,119,96
CCN(C(=O)c1cnc(OC)cc1C(F)(F)F)c1ccc(Cl)cc1,–,–,–,–,–,·,·,·
Cc1onc(-c2ccccc2)c1C(=O)Nc1nnc(-c2ccncc2)s1,–,51,–,–,–,–,63,–
COc1cc(SC)ccc1C(=O)Nc1ccc(C)cc1C,–,34,–,–,–,–,55,–
O=C(/C=C/c1cc(Br)ccc1O)c1ccco1,–,55,–,–,–,·,103,56
COc1ccc(NC(=O)/C(Cl)=C(/Cl)S(=O)(=O)Cc2ccc(C)cc2)cn1,·,60,–,–,–,–,116,89
COCCCN1CCN(C2Cc3ccccc3Sc3ccc(Cl)cc32)CC1 (stereo unspecified),–,29,–,–,–,–,–,–
CCOc1ccc(CNc2n[nH]c3nc(C)cc(C)c23)cc1,·,·,–,·,–,·,·,·
N#Cc1cn(CCOc2ccccc2F)c2ccccc12,–,37,–,–,–,–,–,–
CC1CN(CC(=O)Nc2ccc3[nH]c(=O)[nH]c3c2)CCC1(O)c1ccc(F)cc1 (stereo unspecified),·,·,–,·,·,·,·,·
CCOc1ccc(Cn2c3ccc(OC)cc3c3nc4ccccc4nc32)cc1,–,–,–,–,–,–,·,·
COc1ccc(/C=C(/C(=O)c2ccc(Cl)cc2Cl)n2cncn2)cc1,·,37,–,–,–,·,–,–
c1ccc(-c2nnc(CN3CCN(C(c4ccccc4)c4ccccc4)CC3)o2)cc1,–,68,61,–,–,·,–,–
CCC(=O)N1CCN(c2ccc(NC(=O)c3ccc([N+](=O)[O-])o3)cc2)CC1,–,78,–,–,46,·,85,74
COC(=O)c1ccccc1NC(=O)CSc1nc2cc3c(cc2cc1C#N)OCCO3,·,·,–,·,–,·,·,·
CN(C)/N=C/C=C1\CC/C(=C\c2ccc(Br)cc2)C1=O,·,30,–,–,·,–,–,–
Cc1cc(C)c(C)c(OCc2nc(-c3cccnc3)no2)c1,–,30,–,–,–,–,–,–
Cc1cc(CN(CCN2CCOCC2)Cc2cccnc2)c(C)n1-c1ccccc1F,·,·,–,·,–,·,·,·
O=C(Cn1ncc2cccn2c1=O)NC1CCCC1,·,·,–,·,–,·,·,·
SMILES,S1P3 antagonist,S1P4 antag,EP2 modulator,S1P4 agonist,PGE2 EP2 inh,INS promoter inh,S1P4 antag conf,S1P1 antagonist
Cc1cc(N(C)C)c(C#N)c(NCc2ccccc2)n1,–,35,–,–,–,·,–,–
CCC(C)C(=O)N1CCc2cc(-c3csc(N)n3)ccc21 (stereo unspecified),–,41,–,–,–,–,–,52
COc1ccc(-c2[nH]ncc2/C=N/NC(=O)c2ccc(Br)cc2)c(OC)c1,–,–,–,–,–,–,·,·
COc1ccc(OC)c(C2=Nn3c(nnc3C3CCCCC3)SC2)c1,·,–,–,–,–,–,·,·
COc1cccc2cc(C(=O)C3=C(O)C(=O)N(Cc4ccco4)C3c3cccnc3)oc12 (stereo unspecified),–,–,–,–,–,–,·,·
CCCC(=O)N1CCN(c2ccc(NC(=O)c3ccc([N+](=O)[O-])o3)cc2)CC1,–,78,–,–,–,·,101,84
COc1ccccc1C1(NCc2c(C)nc3cc(C)ccn23)CCCC1,·,·,–,·,–,·,·,·
CCOc1ccc(Oc2c(/C=N/NC(N)=O)c(C)nn2-c2ccccc2)cc1,–,–,–,–,–,·,·,·
O=[N+]([O-])c1sc2ccccc2c1NCCO,·,·,–,·,–,·,·,·
COCCOC(=O)C1=C(C)N=C2SCCC(=O)N2C1c1ccc(OC(=O)c2ccco2)cc1 (stereo unspecified),·,35,–,–,–,–,54,52
Cn1c(-c2c(N)n(CCCc3ccccc3)c3nc4ccccc4nc23)nc2ccccc21,·,37,–,–,–,–,83,106
CCOC(=O)c1c(NC(=S)Nc2ccccc2)sc2c1CCN(CC)C2,·,–,–,–,–,–,·,·
CCOC(=O)c1c(NC(C)=O)sc2c(O)cccc12,–,–,–,–,–,–,·,·
COc1ccc(/C=N/Nc2nccnc2Cl)c(OC)c1,–,–,–,–,–,·,·,·
CC(C)C(=O)N1CCCc2cc(C(O)CN3CCN(c4ccccc4)CC3)ccc21 (stereo unspecified),·,·,–,·,–,·,·,·
CSc1ccccc1NC(=O)C(=O)c1c[nH]c2ccccc12,–,45,–,–,–,·,–,47
Cc1ccc(/C=C/C(=O)c2nc3ccccc3[nH]2)cc1,·,29,–,–,–,·,81,–
CCOc1ccc2c(C)cc(=O)oc2c1OCC,·,–,–,–,–,–,·,·
CN1C(=O)/C(=C\C(=O)c2cccs2)c2ccccc21,–,40,–,–,60,·,97,45
COCCCn1c(N)c(-c2nc3ccccc3n2C)c2nc3ccccc3nc21,·,–,–,–,–,–,·,·
Cc1ccc(NC(=O)C(c2ccccc2)N(C)C)cc1Cl (stereo unspecified),–,34,–,–,–,–,31,–
COC(=O)C(C)(C)ONC(=O)Nc1ccccc1Br,–,–,–,–,–,–,·,·
O=c1/c(=C/c2ccc([N+](=O)[O-])cc2)sc2n1CCCN=2,·,34,–,–,–,–,–,–
COCCn1c(SCC(=O)Nc2cc(C)cc(C)c2)nnc1-c1ccoc1C,·,·,–,·,–,·,·,·
Cc1nc2nc[nH]n2c(=O)c1Cl,·,·,–,·,–,·,·,·
CCOC(=O)N1C/C(=C\c2ccccc2)C(=O)/C(=C/c2ccccc2)C1,–,43,–,–,–,·,116,–
O=S(=O)(C/C(=C/CO)S(=O)(=O)c1ccccc1)c1ccccc1,–,40,–,–,–,·,87,–
CCOc1ccc2[nH]c(=O)c(CN(C3CCCC3)S(=O)(=O)c3ccccc3)cc2c1,·,·,–,·,–,·,·,·
CCOc1ccccc1-c1nnc(NC(=O)CN2CC(C)OC(C)C2)s1 (stereo unspecified),·,·,–,·,–,·,·,·
CCC(C)C(=O)N1CCCC(c2nc(-c3cccs3)no2)C1 (stereo unspecified),·,–,–,–,–,–,·,·
